# Data from publication PMC5349851, “Combinatorial bZIP dimers display complex DNA-binding specificity landscapes”.
# Tests used:
# Test in all cases: SELEX-seq (CSI, HT-SELEX, round 3); SELEX-seq: 1x PBS (10 mM phosphate, 137 mM NaCl, 2.7 mM KCl) pH 7.6, 2.5 mM DTT, 50 ng/ul poly dI-dC, 0.1% BSA, 50 nM biotinylated bZIP (1:3 with partner for heterodimers), 100 nM library, room temperature, 1 h, 3 rounds; high values mean tight binding
# Details in all cases: protein: recombinant;recombinant; copies: 1;1; dsDNA, one strand shown
# [1] = molecular target: T1, ATF2;ATF2 (Homo sapiens;Homo sapiens, UniProt P15336;P15336 343-417;343-417, |)
# T1 sequence 1: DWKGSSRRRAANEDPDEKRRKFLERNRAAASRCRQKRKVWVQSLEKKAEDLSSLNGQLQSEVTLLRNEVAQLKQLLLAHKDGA
# T1 sequence 2: T1 sequence 1
# [2] = molecular target: T2, DBP;DBP (Homo sapiens;Homo sapiens, UniProt Q10586;Q10586 246-324;246-324, |)
# T2 sequence 1: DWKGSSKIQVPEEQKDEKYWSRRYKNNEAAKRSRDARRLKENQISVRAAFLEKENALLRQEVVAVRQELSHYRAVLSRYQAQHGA
# T2 sequence 2: T2 sequence 1
# [3] = molecular target: T3, JUNB;CEBPG (Homo sapiens;Homo sapiens, UniProt P17275;P53567 259-332;52-130, |)
# T3 sequence 1: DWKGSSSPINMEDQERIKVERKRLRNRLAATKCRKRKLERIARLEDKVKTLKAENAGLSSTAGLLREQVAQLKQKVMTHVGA
# T3 sequence 2: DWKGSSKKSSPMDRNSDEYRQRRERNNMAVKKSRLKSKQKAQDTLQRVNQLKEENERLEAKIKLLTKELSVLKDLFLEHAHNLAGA
# [4] = molecular target: JUNB;JUN (Homo sapiens;Homo sapiens, UniProt P17275;P05412 259-332;243-316, |)
# Chain of JUNB;JUN (P05412 other isoform, or with tags, fused parts or gaps |): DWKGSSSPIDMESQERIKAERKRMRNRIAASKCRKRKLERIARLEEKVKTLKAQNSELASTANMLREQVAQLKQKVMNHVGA
# [5] = molecular target: T4, JUNB;BATF3 (Homo sapiens;Homo sapiens, UniProt P17275;Q9NR55 259-332;26-99, |)
# T4 sequence 1: T3 sequence 1
# T4 sequence 2: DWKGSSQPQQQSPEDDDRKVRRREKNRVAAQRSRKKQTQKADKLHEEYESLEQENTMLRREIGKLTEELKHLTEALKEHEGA
# [6] = molecular target: T5, JUNB;DBP (Homo sapiens;Homo sapiens, UniProt P17275;Q10586 259-332;246-324, |)
# T5 sequence 1: T3 sequence 1
# T5 sequence 2: T2 sequence 1
# [7] = molecular target: BATF;CEBPA (Homo sapiens;Homo sapiens, UniProt Q16520;P49715 17-90;273-345, |)
# Chain of BATF;CEBPA (P49715 other isoform, or with tags, fused parts or gaps |): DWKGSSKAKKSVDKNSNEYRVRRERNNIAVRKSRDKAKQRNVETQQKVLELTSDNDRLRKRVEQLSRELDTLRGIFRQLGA
# [8] = molecular target: T6, FOSL1;ATF3 (Homo sapiens;Homo sapiens, UniProt P15407;P18847 96-169;77-150, |)
# T6 sequence 1: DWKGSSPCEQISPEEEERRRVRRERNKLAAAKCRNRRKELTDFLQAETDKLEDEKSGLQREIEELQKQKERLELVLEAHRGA
# T6 sequence 2: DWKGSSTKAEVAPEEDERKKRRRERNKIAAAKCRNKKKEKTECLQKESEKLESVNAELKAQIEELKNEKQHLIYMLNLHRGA
# [9] = molecular target: FOSL1;CEBPA (Homo sapiens;Homo sapiens, UniProt P15407;P49715 96-169;273-345, |)
# [10] = molecular target: FOSL1;JUN (Homo sapiens;Homo sapiens, UniProt P15407;P05412 96-169;243-316, |)
# [11] = molecular target: T7, FOSL1;BATF3 (Homo sapiens;Homo sapiens, UniProt P15407;Q9NR55 96-169;26-99, |)
# T7 sequence 1: T6 sequence 1
# T7 sequence 2: T4 sequence 2
# [12] = molecular target: FOS;ATF3 (Homo sapiens;Homo sapiens, UniProt P01100;P18847 128-201;77-150, |)
# Chain of FOS;ATF3 (P01100 other isoform, or with tags, fused parts or gaps |, chain 1 of 2, one chain of several): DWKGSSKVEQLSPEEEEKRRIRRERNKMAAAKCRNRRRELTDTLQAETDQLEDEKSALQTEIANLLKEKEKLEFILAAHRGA
# [13] = molecular target: FOS;ATF4 (Homo sapiens;Homo sapiens, UniProt P01100;P18848 128-201;269-346, |)
# Chain of FOS;ATF4 (P01100 other isoform, or with tags, fused parts or gaps |, chain 1 of 2): as the sequence (P01100 other isoform, or with tags, fused parts or gaps |, chain 1 of 2, one chain of several) above
# Chain of FOS;ATF4 (P18848 other isoform, or with tags, fused parts or gaps |, chain 2 of 2): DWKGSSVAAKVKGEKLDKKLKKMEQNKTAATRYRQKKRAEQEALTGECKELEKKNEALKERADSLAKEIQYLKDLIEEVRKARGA
# [14] = molecular target: T8, BATF3;BATF3 (Homo sapiens;Homo sapiens, UniProt Q9NR55;Q9NR55 26-99;26-99, |)
# T8 sequence 1: T4 sequence 2
# T8 sequence 2: T4 sequence 2
# [15] = molecular target: T9, XBP1;XBP1 (Homo sapiens;Homo sapiens, UniProt P17861;P17861 61-138;61-138, |)
# T9 sequence 1: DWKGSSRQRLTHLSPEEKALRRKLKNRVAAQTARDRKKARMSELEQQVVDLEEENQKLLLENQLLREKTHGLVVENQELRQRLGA
# T9 sequence 2: T9 sequence 1
# [16] = molecular target: T10, JUNB;ATF3 (Homo sapiens;Homo sapiens, UniProt P17275;P18847 259-332;77-150, |)
# T10 sequence 1: T3 sequence 1
# T10 sequence 2: T6 sequence 2
# [17] = molecular target: JUNB;ATF4 (Homo sapiens;Homo sapiens, UniProt P17275;P18848 259-332;269-346, |)
# Chain of JUNB;ATF4 (P18848 other isoform, or with tags, fused parts or gaps |): as the sequence (P18848 other isoform, or with tags, fused parts or gaps |, chain 2 of 2) above
# [18] = molecular target: T11, JUNB;ATF2 (Homo sapiens;Homo sapiens, UniProt P17275;P15336 259-332;343-417, |)
# T11 sequence 1: T3 sequence 1
# T11 sequence 2: T1 sequence 1
# [19] = molecular target: T12, BATF;ATF3 (Homo sapiens;Homo sapiens, UniProt Q16520;P18847 17-90;77-150, |)
# T12 sequence 1: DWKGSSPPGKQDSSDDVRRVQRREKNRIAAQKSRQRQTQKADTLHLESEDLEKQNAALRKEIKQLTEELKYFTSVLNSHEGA
# T12 sequence 2: T6 sequence 2
# [20] = molecular target: FOS;BATF3 (Homo sapiens;Homo sapiens, UniProt P01100;Q9NR55 128-201;26-99, |)
# Chain of FOS;BATF3 (P01100 other isoform, or with tags, fused parts or gaps |): as the sequence (P01100 other isoform, or with tags, fused parts or gaps |, chain 1 of 2, one chain of several) above
Sequence,binding signal [1],binding signal [2],binding signal [3],binding signal [4],binding signal [5],binding signal [6],binding signal [7],binding signal [8],binding signal [9],binding signal [10],binding signal [11],binding signal [12],binding signal [13],binding signal [14],binding signal [15],binding signal [16],binding signal [17],binding signal [18],binding signal [19],binding signal [20]
ATGATGCAAT,0.00515 relative CSI intensity (max = 1),0.00594 relative CSI intensity (max = 1),0.252 relative CSI intensity (max = 1),0.0548 relative CSI intensity (max = 1),0.00368 relative CSI intensity (max = 1),0.0471 relative CSI intensity (max = 1),0.0115 relative CSI intensity (max = 1),0.00412 relative CSI intensity (max = 1),0.368 relative CSI intensity (max = 1),0.00257 relative CSI intensity (max = 1),0.00287 relative CSI intensity (max = 1),0.0114 relative CSI intensity (max = 1),0.00384 relative CSI intensity (max = 1),,,,,,,
ATGACGCAAT,0.0881 relative CSI intensity (max = 1),0.0702 relative CSI intensity (max = 1),0.308 relative CSI intensity (max = 1),0.0103 relative CSI intensity (max = 1),0.026 relative CSI intensity (max = 1),0.162 relative CSI intensity (max = 1),0.00768 relative CSI intensity (max = 1),0.0466 relative CSI intensity (max = 1),0.765 relative CSI intensity (max = 1),0.0151 relative CSI intensity (max = 1),,0.0598 relative CSI intensity (max = 1),0.0149 relative CSI intensity (max = 1),0.00125 relative CSI intensity (max = 1),0.00105 relative CSI intensity (max = 1),0.0139 relative CSI intensity (max = 1),0.0028 relative CSI intensity (max = 1),0.00356 relative CSI intensity (max = 1),0.0223 relative CSI intensity (max = 1),0.00954 relative CSI intensity (max = 1)
ATGACGTCAT,1 relative CSI intensity (max = 1),0.0564 relative CSI intensity (max = 1),0.0649 relative CSI intensity (max = 1),0.769 relative CSI intensity (max = 1),1 relative CSI intensity (max = 1),1 relative CSI intensity (max = 1),0.00178 relative CSI intensity (max = 1),0.156 relative CSI intensity (max = 1),0.261 relative CSI intensity (max = 1),0.478 relative CSI intensity (max = 1),0.282 relative CSI intensity (max = 1),0.117 relative CSI intensity (max = 1),1 relative CSI intensity (max = 1),0.904 relative CSI intensity (max = 1),0.222 relative CSI intensity (max = 1),1 relative CSI intensity (max = 1),1 relative CSI intensity (max = 1),1 relative CSI intensity (max = 1),0.113 relative CSI intensity (max = 1),1 relative CSI intensity (max = 1)
ATGACGTAAT,0.289 relative CSI intensity (max = 1),0.487 relative CSI intensity (max = 1),0.17 relative CSI intensity (max = 1),0.0997 relative CSI intensity (max = 1),0.0919 relative CSI intensity (max = 1),0.727 relative CSI intensity (max = 1),0.00231 relative CSI intensity (max = 1),0.0529 relative CSI intensity (max = 1),0.208 relative CSI intensity (max = 1),0.0392 relative CSI intensity (max = 1),0.0576 relative CSI intensity (max = 1),0.0389 relative CSI intensity (max = 1),0.0605 relative CSI intensity (max = 1),0.0127 relative CSI intensity (max = 1),0.00422 relative CSI intensity (max = 1),0.166 relative CSI intensity (max = 1),0.0439 relative CSI intensity (max = 1),0.151 relative CSI intensity (max = 1),0.0836 relative CSI intensity (max = 1),0.0787 relative CSI intensity (max = 1)
CCTGACGTCA,0.144 relative CSI intensity (max = 1),,0.00362 relative CSI intensity (max = 1),0.0172 relative CSI intensity (max = 1),0.0239 relative CSI intensity (max = 1),0.0067 relative CSI intensity (max = 1),,0.0517 relative CSI intensity (max = 1),0.00677 relative CSI intensity (max = 1),0.00953 relative CSI intensity (max = 1),0.0211 relative CSI intensity (max = 1),0.0295 relative CSI intensity (max = 1),0.0251 relative CSI intensity (max = 1),0.0069 relative CSI intensity (max = 1),,0.031 relative CSI intensity (max = 1),0.0113 relative CSI intensity (max = 1),0.0143 relative CSI intensity (max = 1),0.0203 relative CSI intensity (max = 1),0.0279 relative CSI intensity (max = 1)
ATGACGGAAT,0.0134 relative CSI intensity (max = 1),,0.00175 relative CSI intensity (max = 1),0.0196 relative CSI intensity (max = 1),0.00175 relative CSI intensity (max = 1),0.0141 relative CSI intensity (max = 1),,0.0493 relative CSI intensity (max = 1),0.00381 relative CSI intensity (max = 1),0.00225 relative CSI intensity (max = 1),,0.0362 relative CSI intensity (max = 1),0.00272 relative CSI intensity (max = 1),,,0.00128 relative CSI intensity (max = 1),,,0.019 relative CSI intensity (max = 1),
